# Measurements published in the supplement of paper PMC4022240.
# ± gives the standard deviation.
# Experiments:
# Experiment in all cases: peptide microarray binding signal (635 nm), min-max normalized on array (fraction of array maximum); higher = stronger binding
# [1] = molecular target: T1, HaloTag-ATRX ADD domain (163-292)
# T1 chain: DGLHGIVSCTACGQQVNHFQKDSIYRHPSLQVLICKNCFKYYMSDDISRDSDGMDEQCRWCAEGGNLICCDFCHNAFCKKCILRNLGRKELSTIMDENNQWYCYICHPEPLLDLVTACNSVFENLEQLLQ
# Method in brief: (§1)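 Arrays carried histone 13-mer peptide–cellulose conjugates printed in triplicate on nitrocellulose alongside a Cy3 tracer. After overnight blocking at 4°C, they were incubated for 1 h at 4°C with biotin-labelled HaloTag reader fusions (10 nM to 1 μM) plus streptavidin-Alexa Fluor 647, or with rabbit histone antibodies (1:10,000 to 1:2,000) plus anti-rabbit Alexa 647. Scanning on an Axon GenePix 4000B used 635 nm for signal and 532 nm for misprints. The binding signal reported is each triplicate's mean spot intensity after per-library min-max scaling.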
# [2] = molecular target: HaloTag-ING2 PHD (mouse Ing2 200-280)
# Method in brief: as §1
# [3] = molecular target: anti-H3K4me3 antibody ab8580
# Method in brief: as §1
# [4] = molecular target: anti-H3K9me3 antibody ab8898
# Method in brief: as §1
# [5] = peptide region: H4 1-13, peptide modifications: H4K5ac H4K8ac H4K12ac, binder concentration: 1:2,000 dilution
# [6] = peptide region: H4 1-13, peptide modifications: H4K5ac H4K8ac H4K12ac, binder concentration: 1:10,000 dilution
# [7] = peptide region: H3 112-124, peptide modifications: H3K122me3, binder concentration: 1:2,000 dilution
# [8] = peptide region: H3 112-124, peptide modifications: H3K122me3, binder concentration: 1:10,000 dilution
# [9] = peptide region: H3 112-124, peptide modifications: H3K122me1, binder concentration: 1:2,000 dilution
# [10] = peptide region: H3 112-124, peptide modifications: H3K122me1, binder concentration: 1:10,000 dilution
# [11] = peptide region: H4 1-13, peptide modifications: H4K5ac H4K12ac, binder concentration: 1:2,000 dilution
# [12] = peptide region: H4 1-13, peptide modifications: H4K5ac H4K12ac, binder concentration: 1:10,000 dilution
# [13] = peptide region: H4 1-13, peptide modifications: H4K8ac H4K12ac, binder concentration: 1:2,000 dilution
# [14] = peptide region: H4 1-13, peptide modifications: H4K8ac H4K12ac, binder concentration: 1:10,000 dilution
# [15] = peptide region: H4 1-13, peptide modifications: H4K5ac H4K8ac, binder concentration: 1:2,000 dilution
# [16] = peptide region: H4 1-13, peptide modifications: H4K5ac H4K8ac, binder concentration: 1:10,000 dilution
# [17] = peptide region: H4 1-13, peptide modifications: H4R3me2s, binder concentration: 1:2,000 dilution
# [18] = peptide region: H4 1-13, peptide modifications: H4R3me2s, binder concentration: 1:10,000 dilution
# [19] = peptide region: H4 1-13, peptide modifications: H4K12ac, binder concentration: 1:2,000 dilution
# [20] = peptide region: H4 1-13, peptide modifications: H4K12ac, binder concentration: 1:10,000 dilution
# [21] = peptide region: H4 1-13, peptide modifications: H4R3cit, binder concentration: 1:2,000 dilution
# [22] = peptide region: H4 1-13, peptide modifications: H4R3cit, binder concentration: 1:10,000 dilution
# [23] = peptide region: H4 1-13, peptide modifications: H4K8ac, binder concentration: 1:2,000 dilution
# [24] = peptide region: H4 1-13, peptide modifications: H4K8ac, binder concentration: 1:10,000 dilution
binder,measurement,setting,value
SGRGKGGKGLGKG [H4 1-13 S G R G Kac G G Kac G L G Kac G],peptide microarray binding signal,"[1]; peptide region: H4 1-13, peptide modifications: H4K5ac H4K8ac H4K12ac, binder concentration: 50 nM",0.00417 ± 0.00038
same,peptide microarray binding signal,"[1]; peptide region: H4 1-13, peptide modifications: H4K5ac H4K8ac H4K12ac, binder concentration: 500 nM",0.00538 ± 0.00043
same,peptide microarray binding signal,"[2]; peptide region: H4 1-13, peptide modifications: H4K5ac H4K8ac H4K12ac, binder concentration: 10 nM",0.00418 ± 0.00011
same,peptide microarray binding signal,"[2]; peptide region: H4 1-13, peptide modifications: H4K5ac H4K8ac H4K12ac, binder concentration: 100 nM",0.00645 ± 0.00041
same,peptide microarray binding signal,[3]; [5],0.00128 ± 0.00011
same,peptide microarray binding signal,[3]; [6],0.001541 ± 1.5e-05
same,peptide microarray binding signal,[4]; [5],0.000695 ± 4.8e-05
same,peptide microarray binding signal,[4]; [6],0.001441 ± 1.4e-05
IHAKRVTIMPKDI [H3 112-124 I H A K R V T I M P Kme3 D I],peptide microarray binding signal,"[1]; peptide region: H3 112-124, peptide modifications: H3K122me3, binder concentration: 50 nM",0.00423 ± 4.3e-05
same,peptide microarray binding signal,"[1]; peptide region: H3 112-124, peptide modifications: H3K122me3, binder concentration: 500 nM",0.0122 ± 0.00089
same,peptide microarray binding signal,"[2]; peptide region: H3 112-124, peptide modifications: H3K122me3, binder concentration: 10 nM",0.00489 ± 0.00015
same,peptide microarray binding signal,"[2]; peptide region: H3 112-124, peptide modifications: H3K122me3, binder concentration: 100 nM",0.0106 ± 0.00081
same,peptide microarray binding signal,[3]; [7],0.000868 ± 3.3e-05
same,peptide microarray binding signal,[3]; [8],0.00126 ± 7.5e-05
same,peptide microarray binding signal,[4]; [7],0.0125 ± 0.002
same,peptide microarray binding signal,[4]; [8],0.00381 ± 0.00041
IHAKRVTIMPKDI [H3 112-124 I H A K R V T I M P Kme D I],peptide microarray binding signal,"[1]; peptide region: H3 112-124, peptide modifications: H3K122me1, binder concentration: 50 nM",0.00429 ± 0.00037
same,peptide microarray binding signal,"[1]; peptide region: H3 112-124, peptide modifications: H3K122me1, binder concentration: 500 nM",0.0122 ± 0.0011
same,peptide microarray binding signal,"[2]; peptide region: H3 112-124, peptide modifications: H3K122me1, binder concentration: 10 nM",0.0077 ± 0.0008
same,peptide microarray binding signal,"[2]; peptide region: H3 112-124, peptide modifications: H3K122me1, binder concentration: 100 nM",0.00602 ± 0.00041
same,peptide microarray binding signal,[3]; [9],0.00168 ± 0.00019
same,peptide microarray binding signal,[3]; [10],0.00348 ± 0.0013
same,peptide microarray binding signal,[4]; [9],0.00251 ± 0.00011
same,peptide microarray binding signal,[4]; [10],0.00144 ± 5.1e-05
SGRGKGGKGLGKG [H4 1-13 S G R G Kac G G K G L G Kac G],peptide microarray binding signal,"[1]; peptide region: H4 1-13, peptide modifications: H4K5ac H4K12ac, binder concentration: 50 nM",0.00552 ± 0.00053
same,peptide microarray binding signal,"[1]; peptide region: H4 1-13, peptide modifications: H4K5ac H4K12ac, binder concentration: 500 nM",0.0164 ± 0.0029
same,peptide microarray binding signal,"[2]; peptide region: H4 1-13, peptide modifications: H4K5ac H4K12ac, binder concentration: 10 nM",0.00352 ± 0.00063
same,peptide microarray binding signal,"[2]; peptide region: H4 1-13, peptide modifications: H4K5ac H4K12ac, binder concentration: 100 nM",0.00822 ± 0.0021
same,peptide microarray binding signal,[3]; [11],0.000547 ± 0.00012
same,peptide microarray binding signal,[3]; [12],0.00217 ± 0.00014
same,peptide microarray binding signal,[4]; [11],0.00131 ± 0.00038
same,peptide microarray binding signal,[4]; [12],0.00196 ± 8e-05
SGRGKGGKGLGKG [H4 1-13 S G R G K G G Kac G L G Kac G],peptide microarray binding signal,"[1]; peptide region: H4 1-13, peptide modifications: H4K8ac H4K12ac, binder concentration: 50 nM",0.00188 ± 7.5e-05
same,peptide microarray binding signal,"[1]; peptide region: H4 1-13, peptide modifications: H4K8ac H4K12ac, binder concentration: 500 nM",0.00533 ± 0.00034
same,peptide microarray binding signal,"[2]; peptide region: H4 1-13, peptide modifications: H4K8ac H4K12ac, binder concentration: 10 nM",0.00179 ± 0.0001
same,peptide microarray binding signal,"[2]; peptide region: H4 1-13, peptide modifications: H4K8ac H4K12ac, binder concentration: 100 nM",0.00255 ± 6.4e-05
same,peptide microarray binding signal,[3]; [13],0.00017 ± 6.4e-06
same,peptide microarray binding signal,[3]; [14],0.000799 ± 1.7e-05
same,peptide microarray binding signal,[4]; [13],0.000438 ± 8.5e-06
same,peptide microarray binding signal,[4]; [14],0.000577 ± 1.2e-05
SGRGKGGKGLGKG [H4 1-13 S G R G Kac G G Kac G L G K G],peptide microarray binding signal,"[1]; peptide region: H4 1-13, peptide modifications: H4K5ac H4K8ac, binder concentration: 50 nM",0.00737 ± 0.00034
same,peptide microarray binding signal,"[1]; peptide region: H4 1-13, peptide modifications: H4K5ac H4K8ac, binder concentration: 500 nM",0.0151 ± 0.00043
same,peptide microarray binding signal,"[2]; peptide region: H4 1-13, peptide modifications: H4K5ac H4K8ac, binder concentration: 10 nM",0.00746 ± 6.7e-05
same,peptide microarray binding signal,"[2]; peptide region: H4 1-13, peptide modifications: H4K5ac H4K8ac, binder concentration: 100 nM",0.0206 ± 0.0023
same,peptide microarray binding signal,[3]; [15],0.00177 ± 8.8e-05
same,peptide microarray binding signal,[3]; [16],0.00285 ± 8.8e-05
same,peptide microarray binding signal,[4]; [15],0.00068 ± 7.5e-05
same,peptide microarray binding signal,[4]; [16],0.00156 ± 5.5e-05
SGRGKGGKGLGKG [H4 1-13 S G Rme2s G K G G K G L G K G],peptide microarray binding signal,"[1]; peptide region: H4 1-13, peptide modifications: H4R3me2s, binder concentration: 50 nM",0.00304 ± 5.1e-05
same,peptide microarray binding signal,"[1]; peptide region: H4 1-13, peptide modifications: H4R3me2s, binder concentration: 500 nM",0.0107 ± 0.0019
same,peptide microarray binding signal,"[2]; peptide region: H4 1-13, peptide modifications: H4R3me2s, binder concentration: 10 nM",0.00161 ± 0.00016
same,peptide microarray binding signal,"[2]; peptide region: H4 1-13, peptide modifications: H4R3me2s, binder concentration: 100 nM",0.00468 ± 0.0011
same,peptide microarray binding signal,[3]; [17],0.000227 ± 2.2e-05
same,peptide microarray binding signal,[3]; [18],0.00097 ± 4.3e-05
same,peptide microarray binding signal,[4]; [17],0.000317 ± 3.5e-05
same,peptide microarray binding signal,[4]; [18],0.000461
SGRGKGGKGLGKG [H4 1-13 S G R G K G G K G L G Kac G],peptide microarray binding signal,"[1]; peptide region: H4 1-13, peptide modifications: H4K12ac, binder concentration: 50 nM",0.00238 ± 2.8e-05
same,peptide microarray binding signal,"[1]; peptide region: H4 1-13, peptide modifications: H4K12ac, binder concentration: 500 nM",0.00652 ± 0.001
same,peptide microarray binding signal,"[2]; peptide region: H4 1-13, peptide modifications: H4K12ac, binder concentration: 10 nM",0.00251 ± 0.00023
same,peptide microarray binding signal,"[2]; peptide region: H4 1-13, peptide modifications: H4K12ac, binder concentration: 100 nM",0.0056 ± 0.00073
same,peptide microarray binding signal,[3]; [19],0.000302 ± 1.7e-05
same,peptide microarray binding signal,[3]; [20],0.000799 ± 3.3e-05
same,peptide microarray binding signal,[4]; [19],0.000121 ± 8.7e-06
same,peptide microarray binding signal,[4]; [20],0.000577 ± 6.2e-06
SGRGKGGKGLGKG [H4 1-13 S G Rcit G K G G K G L G K G],peptide microarray binding signal,"[1]; peptide region: H4 1-13, peptide modifications: H4R3cit, binder concentration: 50 nM",0.00524 ± 0.00048
same,peptide microarray binding signal,"[1]; peptide region: H4 1-13, peptide modifications: H4R3cit, binder concentration: 500 nM",0.0149 ± 0.00041
same,peptide microarray binding signal,"[2]; peptide region: H4 1-13, peptide modifications: H4R3cit, binder concentration: 10 nM",0.00209 ± 0.00016
same,peptide microarray binding signal,"[2]; peptide region: H4 1-13, peptide modifications: H4R3cit, binder concentration: 100 nM",0.00468 ± 0.00014
same,peptide microarray binding signal,[3]; [21],0.00104 ± 0.00043
same,peptide microarray binding signal,[3]; [22],0.001997 ± 1.8e-05
same,peptide microarray binding signal,[4]; [21],0.00199 ± 3.7e-05
same,peptide microarray binding signal,[4]; [22],0.00161 ± 4.1e-05
SGRGKGGKGLGKG [H4 1-13 S G R G K G G Kac G L G K G],peptide microarray binding signal,"[1]; peptide region: H4 1-13, peptide modifications: H4K8ac, binder concentration: 50 nM",0.00248 ± 2.9e-05
same,peptide microarray binding signal,"[1]; peptide region: H4 1-13, peptide modifications: H4K8ac, binder concentration: 500 nM",0.00481 ± 8.5e-05
same,peptide microarray binding signal,"[2]; peptide region: H4 1-13, peptide modifications: H4K8ac, binder concentration: 10 nM",0.002626 ± 1.5e-05
same,peptide microarray binding signal,"[2]; peptide region: H4 1-13, peptide modifications: H4K8ac, binder concentration: 100 nM",0.00546 ± 0.00011
same,peptide microarray binding signal,[3]; [23],0.000434 ± 1.2e-05
same,peptide microarray binding signal,[3]; [24],0.000628 ± 6.7e-06
same,peptide microarray binding signal,[4]; [23],9.06e-05 ± 3.5e-06
same,peptide microarray binding signal,[4]; [24],0.000346 ± 3.8e-06
